Compound activity (PubChem)
Anthrax LF prot: Bacillus anthracis LF protease inhibitors, primary screen, biochemical, multiplex microsphere, MLPCN library; hit rate 0.12% among 360,000; multiplex microsphere protease cleavage assay; AID 588501, 2011; inhibition, % at 10 µM; Lethal factor (Bacillus anthracis), P15917
Target sequence (P15917 whole entry, looked up): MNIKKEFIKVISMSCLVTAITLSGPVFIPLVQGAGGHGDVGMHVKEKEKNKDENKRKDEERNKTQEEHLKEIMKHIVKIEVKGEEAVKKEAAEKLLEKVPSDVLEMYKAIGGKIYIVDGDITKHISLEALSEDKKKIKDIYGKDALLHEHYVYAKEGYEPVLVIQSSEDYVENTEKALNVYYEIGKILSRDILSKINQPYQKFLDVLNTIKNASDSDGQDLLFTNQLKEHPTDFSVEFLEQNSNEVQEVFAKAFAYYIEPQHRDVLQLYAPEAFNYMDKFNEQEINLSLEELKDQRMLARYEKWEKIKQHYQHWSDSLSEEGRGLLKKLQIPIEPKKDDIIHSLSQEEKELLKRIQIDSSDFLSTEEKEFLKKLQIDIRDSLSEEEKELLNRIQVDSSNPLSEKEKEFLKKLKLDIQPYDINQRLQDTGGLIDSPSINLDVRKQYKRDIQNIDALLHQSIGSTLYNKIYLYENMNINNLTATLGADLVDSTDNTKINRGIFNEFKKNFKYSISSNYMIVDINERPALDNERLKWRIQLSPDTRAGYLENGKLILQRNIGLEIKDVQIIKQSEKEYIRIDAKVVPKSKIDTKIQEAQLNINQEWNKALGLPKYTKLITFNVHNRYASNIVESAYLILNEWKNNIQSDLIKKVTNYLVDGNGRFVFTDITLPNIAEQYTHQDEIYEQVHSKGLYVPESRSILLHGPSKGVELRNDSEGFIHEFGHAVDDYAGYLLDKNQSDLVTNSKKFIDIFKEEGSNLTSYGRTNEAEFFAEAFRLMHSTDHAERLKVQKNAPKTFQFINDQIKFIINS
BoNT F protease: BoNT/F light chain protease inhibitors, primary screen, biochemical, flow cytometry, MLPCN library; Botulinum neurotoxin type F light chain protease (Clostridium botulinum); Multiplex microsphere protease cleavage assay; inhibition, % at 10 µM; hit rate 0.22% among 360,000; AID 588497, 2011; in the data active means inhibition above about 35%, passing the limit was not always enough; inconclusive means no clear call, values can overlap the other calls
BoNT-A LC inh2: BoNT/A light chain protease inhibitors, primary screen, biochemical, flow cytometry, MLPCN library; Botulinum neurotoxin type A light chain protease (Clostridium botulinum A str. ATCC 3502); inhibition, % at 10 µM; multiplex microsphere protease substrate cleavage; hit rate 0.17% among 360,000
MazEF act: activators of E. coli MazEF toxin-antitoxin RNase, primary screen, biochemical, fluorescence, uHTS; activation, % at 20 µM; FAM/BHQ RNA-DNA oligo cleavage fluorescence, 5 h; hit rate 0.32% among 350,000; Endoribonuclease toxin MazF (Escherichia coli (strain K12)), P0AE70; in the data active means activation above about 50%
Bead autofluor: compound fluorescence in toxin protease inhibitor counterscreen. compound autofluorescence counterscreen, microsphere flow cytometry; hits give high values. fluorescence intensity (concentration not given with the values). hit rate 3.1% among 360,000. AID 624483; in the data active means fluorescence intensity above about 16000; inconclusive means no clear call, values can overlap the other calls
Large screens that a line does not name were inactive. Only some compounds are listed: those with a hit (about 3.7% of all), similar ones and a draw of the others. Unless noted, no stated cut-off is given here; in the data, active means inhibition above about 30%; inconclusive means no clear call, values can overlap the other calls; inactive means below that.

NC(=O)C(c1ccc(Cl)cc1)c1ncc(C(F)(F)F)cc1Cl (configuration not stated)	none
COC(=O)C1=C(C(=O)OC)C(C(=O)OC)N2C=CC=CC2=C1C(=O)OC (configuration not stated)	none (no result: MazEF act)
COc1ccccc1N1CCN(C2=NS(=O)(=O)c3ccccc32)CC1	none
CN1CCN(S(=O)(=O)c2ccc(NC(=O)Cc3cccs3)cc2)CC1	Bead autofluor 19616
CCCCNC(=O)c1ccc(N2CCOCC2)c(NS(=O)(=O)c2ccc(OC)cc2)c1	Bead autofluor 20173
CCN(CC)c1ccc(/C=C/c2ccc3ccc(OC)cc3[n+]2CC)cc1	BoNT-A LC inh2 60
N#C/C(C(=O)c1ccccc1)=C1/CCCN1	Bead autofluor 23223
CSCCC(NC(=O)c1ccccc1)C(=O)NC1CCCC1 (configuration not stated)	none
CC(C)(C)c1ccc(OCCCNC2CCCC2)cc1	none
CCOC(=O)Cc1csc(NC(=O)c2ccc(Br)cc2)n1	BoNT F protease inconclusive
Cc1cc(C)c2c(=O)n3c(nc2c1)C(Cc1ccccc1)NC(=O)c1cc2ccccc2cc1-3 (configuration not stated)	none
O=C(NC1CCCCCCC1)C1CCN(c2nc3ccccc3o2)CC1	Bead autofluor 17616
CC(C)C(=O)Nc1ccc(C(=O)c2ccccc2)cc1	Bead autofluor 19934
CCOC(=O)Cn1c2ccc(OC)cc2c2nc3ccccc3nc21	MazEF act 276
Cn1nnnc1SCC(=O)c1c(N)n(C2CC2)c(=O)[nH]c1=O	none
C=CCn1c(SCC(=O)c2cc(C)n(C(C)COC)c2C)nc2sc(C)c(C)c2c1=O (configuration not stated)	BoNT-A LC inh2 inconclusive, Bead autofluor 19713
CCCCn1c(O)c(C(CC)=NCc2ccc(F)cc2)c(=O)[nH]c1=O	Bead autofluor inconclusive
COc1cccc(C(=O)N2CCCc3ccccc32)c1	Bead autofluor 17528
Cc1cc(C)c(S(=O)(=O)N2CCN(C(=O)C3COc4ccccc4O3)CC2)c(C)c1 (configuration not stated)	none
Cc1ccc(NC(=O)CSCC(=O)Nc2cc(S(=O)(=O)N3CCOCC3)ccc2OC(C)C)cc1	none
CCOC(=O)c1cc(C(C)=O)n2ccccc12	none
Fc1ccccc1COc1cccc(/C=N/n2cnnc2)c1	Bead autofluor 24150
O=C(CSC1=NCCS1)Nc1ccc(S(=O)(=O)N2CCCCCC2)cc1	Bead autofluor 23340
COc1ccc(Cn2c(=O)oc3ccc(C)cc32)cc1OC	Bead autofluor 22068
Cc1nc2ccc(C(=O)N(C)Cc3ccco3)cn2c1N(C)C(=O)CCc1ccccc1	none (no result: MazEF act)
Cn1c(SCC(=O)Nc2ccccc2-c2ccccc2)nnc1-c1ccco1	Bead autofluor 16441
Cc1ccccc1NC(=O)COC(=O)c1ccc2c(c1)OCCO2	none
Cc1c(C(=O)NCc2ccccc2C(F)(F)F)sc(=O)n1Cc1ccccc1C#N	none (no result: MazEF act)
Cn1c(CSCc2ccc(Cl)cc2)nnc1SCC(=O)Nc1nccs1	Bead autofluor 16354
COc1ccc(OC)c(C(=O)COC(=O)c2c(OC)cccc2OC)c1	none
CCN(CC)C(=O)C1=C(C)N(CCC2=CCCCC2)C(=O)C(CC(=O)NCCCCc2ccccc2)C1 (configuration not stated)	none
CCOC(=O)N1CCC(n2c(SCC(=O)NCc3ccco3)nc3ccsc3c2=O)CC1	Bead autofluor 23599
COC(=O)C1CCN(C2CN(Cc3ccc(F)cc3)S(=O)(=O)C2)CC1 (configuration not stated)	none (no result: MazEF act)
Oc1ccc(C[C@H]2CN([C@@H](Cc3ccc(O)cc3)CN3CCC[C@@H]3CN3C(=S)NC[C@@H]3Cc3ccccc3)C(=S)N2CC2CCCCCC2)cc1	none (no result: MazEF act)
COc1cc(OC)c(-c2nnc(-c3ccc(OC)c(OC)c3OC)o2)cc1OC	Bead autofluor 23443
CC1CC(C)CN(c2ccc(-n3cnnn3)cc2[N+](=O)[O-])C1 (configuration not stated)	none
CC1CC(C)CN(C(=O)CCNC(=O)c2ccccc2Cl)C1 (configuration not stated)	none
CC(N)C(=O)NC(C(=O)NC(C)C(=O)Nc1cccc2ccccc12)C(C)C (configuration not stated)	none (no result: MazEF act)
O=C(NCc1ccco1)c1cc2n(n1)C(C(F)(F)F)CC(c1ccc(F)cc1)N2 (configuration not stated)	none
O=C(CC(O)(c1ccccc1)C(F)(F)C(F)F)c1cccs1 (configuration not stated)	BoNT-A LC inh2 inconclusive, Bead autofluor 20372
FC(F)(F)c1cc(C(F)(F)F)c2ccc(N3CCN(c4ccc(Cl)cc4)CC3)nc2n1	Bead autofluor 21584
COc1ccc(OC)c(NC=C2C(=O)OC3(CCCCC3)OC2=O)c1	Bead autofluor 18401
Cc1ccc(C2=C/C(=C/c3cccs3)C(=O)O2)cc1	MazEF act active
CCOC(=O)CSc1nc2ccccc2c(=O)n1-c1ccc(C(=O)NCCOC)cc1	Bead autofluor 21747
O=C1/C(=C\c2ccc(-c3ccccc3Cl)o2)SC(=S)N1CC1CCCO1 (configuration not stated)	Anthrax LF prot 59, BoNT-A LC inh2 189
CCOC(=O)[C@]12CCCC=C1N(Cc1ccc3c(c1)OCO3)C(=O)[C@H](CC(=O)NCc1ccc(OC)c(OC)c1)C2	none (no result: MazEF act)
CCOC(=O)C1CCCN(C/C=C/c2ccccc2[N+](=O)[O-])C1 (configuration not stated)	Bead autofluor 16661
CCSc1nnc(-c2ccncc2)n1Cc1ccccc1	BoNT-A LC inh2 inconclusive, Bead autofluor 16561
CCOC(=O)c1ccc(NC(=O)CSc2nnnn2CCCO)cc1	Bead autofluor 22895
O=S(=O)(N1CCCCCC1)N1CCN(S(=O)(=O)N2CCCCC2)CC1	Bead autofluor 19718
C/C(=N\O)C(=O)OC1CC(C)CCC1C(C)C (configuration not stated)	Bead autofluor 24312
S=C(NCc1ccc2c(c1)OCO2)Nc1ccc(-c2nc3ccccc3[nH]2)cc1	MazEF act 50
CCOC(=O)N1CCN(Cc2nc(-c3cccc(C)c3)no2)CC1	Bead autofluor 22782
COc1cc(CC(=O)Nc2ccc(S(=O)(=O)N(C)C)cc2)cc(OC)c1OC	Bead autofluor 23513
COc1ccc(-c2cc(C(F)(F)F)c3c(N)c(C(=O)NCCSC)sc3n2)cc1	BoNT F protease inconclusive, MazEF act 617.6
CCC(C)C(N)C1=NC(C(=O)N[C@@H](CC(C)C)C(=O)N[C@H](CCC(=O)O)C(=O)N[C@H](C(=O)N[C@H]2CCCCNC(=O)[C@H](CC(N)=O)NC(=O)[C@@H](CC(=O)O)NC(=O)[C@H](Cc3cnc[nH]3)NC(=O)[C@@H](Cc3ccccc3)NC(=O)[C@H]([C@@H](C)CC)NC(=O)[C@@H](CCCN)NC2=O)[C@@H](C)CC)CS1 (some centres not stated)	MazEF act 387
O=C(NCC1CCCO1)/C(=C\c1cccc([N+](=O)[O-])c1)NC(=O)c1ccccc1 (configuration not stated)	none
Cc1ccc(OCCCNC2CCCC2)cc1	none
CC(C)c1ccc(Oc2cccc3c2S(=O)(=O)N(C2CCCC2)CC(COCc2ccccc2)O3)cc1 (configuration not stated)	none
COC(=O)NC1CSCC1OC(=O)c1ccc(Br)cc1 (configuration not stated)	BoNT-A LC inh2 inconclusive, Bead autofluor 22183
Cc1ccc(-c2nc3cc(NS(=O)(=O)c4ccc(C)cc4)ccc3o2)cc1	Bead autofluor 20631
Cc1c(Cl)cccc1NC(=O)CC(C(=O)O)C1CCCO1 (configuration not stated)	Bead autofluor 22699
Clc1ccc(-c2nnc3sc(-c4ccc(Br)o4)nn23)c(Cl)c1	none
